# Assay results as given in paper PMC7862700, “An all-to-all approach to the identification of sequence-specific readers for epigenetic DNA modifications on cytosine”.
# Tests used:
# Assay in all cases: DAPPL (digital affinity profiling via proximity ligation, sequencing); 10 mM Tris-HCl pH 7.5, 50 mM NaCl, 1 mM DTT, 4% glycerol, room temperature, 30 min; GST-TFs on glutathione beads, 16-mer random dsDNA library, 0.1% formaldehyde crosslink after washing; high values mean tight binding
# Details in all cases: protein: recombinant; tags: N-terminal GST; dsDNA, one strand shown
# [1] = biological target: T1, FEV (Homo sapiens, UniProt Q99581 1-238)
# T1 sequence: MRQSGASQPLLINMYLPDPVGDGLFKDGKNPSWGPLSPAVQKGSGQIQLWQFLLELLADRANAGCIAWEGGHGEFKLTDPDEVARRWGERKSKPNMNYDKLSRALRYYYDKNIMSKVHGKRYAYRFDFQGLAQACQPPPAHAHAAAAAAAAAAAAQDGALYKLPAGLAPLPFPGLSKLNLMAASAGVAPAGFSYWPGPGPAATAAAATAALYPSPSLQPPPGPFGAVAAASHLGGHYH
# Procedure, shortened: (§1)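 Binding signal is given per hexamer as its read frequency for a factor divided by its frequency in the tag-only sample. GST-fused human transcription factors were expressed in yeast, captured on glutathione beads, barcoded with DNA and pooled with that sample, then incubated with 200 nmole of a 16-mer random double-stranded DNA library in Tris/NaCl/DTT/glycerol buffer for 30 min at room temperature. The pools were then washed, crosslinked, proximity-ligated, amplified by PCR and sequenced on an Illumina NextSeq500.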
# [2] = biological target: ETV5 (Homo sapiens, UniProt P41161 1-510)
# Sequence of ETV5 (P41161 whole entry): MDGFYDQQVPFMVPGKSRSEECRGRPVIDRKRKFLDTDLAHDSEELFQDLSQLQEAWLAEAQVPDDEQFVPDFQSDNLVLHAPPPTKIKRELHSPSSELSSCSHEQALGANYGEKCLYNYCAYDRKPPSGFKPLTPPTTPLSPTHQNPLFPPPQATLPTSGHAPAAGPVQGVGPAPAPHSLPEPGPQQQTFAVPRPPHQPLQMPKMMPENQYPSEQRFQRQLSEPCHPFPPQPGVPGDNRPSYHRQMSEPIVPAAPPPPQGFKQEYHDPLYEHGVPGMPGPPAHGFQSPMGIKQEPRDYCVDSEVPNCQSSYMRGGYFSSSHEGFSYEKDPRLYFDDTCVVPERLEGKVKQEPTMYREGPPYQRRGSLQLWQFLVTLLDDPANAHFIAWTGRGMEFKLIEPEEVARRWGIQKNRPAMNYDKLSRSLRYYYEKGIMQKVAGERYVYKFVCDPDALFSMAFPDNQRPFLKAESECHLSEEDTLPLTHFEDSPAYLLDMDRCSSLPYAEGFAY
# Procedure, shortened: as §1
# [3] = biological target: T2, SPIC (Homo sapiens, UniProt Q8N5J4 1-248)
# T2 sequence: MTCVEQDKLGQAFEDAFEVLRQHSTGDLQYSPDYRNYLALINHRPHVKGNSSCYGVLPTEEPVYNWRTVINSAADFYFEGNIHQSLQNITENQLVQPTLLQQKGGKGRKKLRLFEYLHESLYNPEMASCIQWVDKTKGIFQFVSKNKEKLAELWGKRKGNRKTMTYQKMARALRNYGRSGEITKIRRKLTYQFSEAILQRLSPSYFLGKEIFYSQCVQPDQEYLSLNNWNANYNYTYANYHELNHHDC
# Procedure, shortened: as §1
# [4] = biological target: ELF4 (Homo sapiens, UniProt Q99607 1-663)
# Sequence of ELF4 (Q99607 whole entry): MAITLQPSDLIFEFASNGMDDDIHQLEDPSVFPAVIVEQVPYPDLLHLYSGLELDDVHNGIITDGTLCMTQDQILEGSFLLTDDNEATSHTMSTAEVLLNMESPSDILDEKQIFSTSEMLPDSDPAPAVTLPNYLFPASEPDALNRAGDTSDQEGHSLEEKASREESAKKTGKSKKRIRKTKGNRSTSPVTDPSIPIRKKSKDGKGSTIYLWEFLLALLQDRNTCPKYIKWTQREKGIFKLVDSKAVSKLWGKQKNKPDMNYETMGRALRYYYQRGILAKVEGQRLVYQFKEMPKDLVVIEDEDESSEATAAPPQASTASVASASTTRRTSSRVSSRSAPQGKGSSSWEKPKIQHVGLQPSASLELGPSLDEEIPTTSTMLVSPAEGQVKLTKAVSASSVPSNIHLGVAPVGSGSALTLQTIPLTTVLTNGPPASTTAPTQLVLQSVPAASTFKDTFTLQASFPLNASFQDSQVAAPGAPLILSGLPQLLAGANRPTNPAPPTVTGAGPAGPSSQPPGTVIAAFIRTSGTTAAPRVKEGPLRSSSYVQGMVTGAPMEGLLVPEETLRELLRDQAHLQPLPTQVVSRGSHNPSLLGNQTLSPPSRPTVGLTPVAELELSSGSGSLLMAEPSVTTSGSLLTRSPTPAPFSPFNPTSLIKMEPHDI
# Procedure, shortened: as §1
# [5] = biological target: ETV1 (Homo sapiens, UniProt P50549 1-477)
# Sequence of ETV1 (P50549 whole entry): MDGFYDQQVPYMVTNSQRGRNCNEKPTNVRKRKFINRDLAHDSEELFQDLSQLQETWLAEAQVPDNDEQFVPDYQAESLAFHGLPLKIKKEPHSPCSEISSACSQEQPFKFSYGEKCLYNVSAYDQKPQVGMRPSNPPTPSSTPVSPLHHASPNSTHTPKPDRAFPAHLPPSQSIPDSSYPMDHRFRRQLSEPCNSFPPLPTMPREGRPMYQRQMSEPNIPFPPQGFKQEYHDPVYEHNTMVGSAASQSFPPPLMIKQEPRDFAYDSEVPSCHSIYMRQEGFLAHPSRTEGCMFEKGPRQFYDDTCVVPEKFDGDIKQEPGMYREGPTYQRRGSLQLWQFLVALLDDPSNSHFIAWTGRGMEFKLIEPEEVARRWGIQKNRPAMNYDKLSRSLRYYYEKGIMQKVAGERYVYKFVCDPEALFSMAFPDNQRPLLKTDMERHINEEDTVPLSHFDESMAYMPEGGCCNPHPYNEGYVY
# Procedure, shortened: as §1
# [6] = biological target: T3, ERF (Homo sapiens, UniProt P50548 1-548)
# T3 sequence: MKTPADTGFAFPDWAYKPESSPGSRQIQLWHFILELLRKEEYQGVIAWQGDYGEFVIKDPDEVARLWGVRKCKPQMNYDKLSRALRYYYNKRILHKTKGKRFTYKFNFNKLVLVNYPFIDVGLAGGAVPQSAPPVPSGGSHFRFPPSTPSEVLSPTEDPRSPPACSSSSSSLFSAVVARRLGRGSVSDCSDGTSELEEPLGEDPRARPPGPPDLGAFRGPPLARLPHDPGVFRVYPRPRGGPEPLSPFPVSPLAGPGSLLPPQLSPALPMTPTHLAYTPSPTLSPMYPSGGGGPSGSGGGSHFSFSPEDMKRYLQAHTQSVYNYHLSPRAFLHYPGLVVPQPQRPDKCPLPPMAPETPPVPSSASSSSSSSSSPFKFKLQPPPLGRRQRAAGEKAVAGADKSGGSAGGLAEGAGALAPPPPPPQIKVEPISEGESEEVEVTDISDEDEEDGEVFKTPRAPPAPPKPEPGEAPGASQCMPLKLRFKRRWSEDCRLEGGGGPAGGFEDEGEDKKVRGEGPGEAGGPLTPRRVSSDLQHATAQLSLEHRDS
# Procedure, shortened: as §1
# [7] = biological target: T4, ETS2 (Homo sapiens, UniProt P15036 1-469)
# T4 sequence: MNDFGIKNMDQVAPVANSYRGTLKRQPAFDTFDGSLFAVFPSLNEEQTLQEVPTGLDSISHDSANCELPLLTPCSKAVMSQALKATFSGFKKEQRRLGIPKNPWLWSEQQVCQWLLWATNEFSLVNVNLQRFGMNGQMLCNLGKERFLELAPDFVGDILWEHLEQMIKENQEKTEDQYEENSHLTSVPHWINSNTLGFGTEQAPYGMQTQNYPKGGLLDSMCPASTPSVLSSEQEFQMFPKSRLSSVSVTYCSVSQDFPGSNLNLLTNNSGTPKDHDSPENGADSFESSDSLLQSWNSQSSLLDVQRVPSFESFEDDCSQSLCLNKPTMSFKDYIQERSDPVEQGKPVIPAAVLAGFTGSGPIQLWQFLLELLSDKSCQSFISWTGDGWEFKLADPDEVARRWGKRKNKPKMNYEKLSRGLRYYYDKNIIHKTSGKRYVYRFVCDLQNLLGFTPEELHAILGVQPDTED
# Procedure, shortened: as §1
# [8] = biological target: T5, ELF5 (Homo sapiens, UniProt Q9UKW6-2 1-255)
# T5 sequence: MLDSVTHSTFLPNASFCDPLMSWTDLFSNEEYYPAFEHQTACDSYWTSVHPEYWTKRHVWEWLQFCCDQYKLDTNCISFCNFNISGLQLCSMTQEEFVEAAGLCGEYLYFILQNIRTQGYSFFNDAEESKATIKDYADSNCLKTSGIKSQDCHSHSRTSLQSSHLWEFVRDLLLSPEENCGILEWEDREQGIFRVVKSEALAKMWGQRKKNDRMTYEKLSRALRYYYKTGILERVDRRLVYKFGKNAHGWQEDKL
# Procedure, shortened: as §1
# [9] = biological target: T6, ETV3 (Homo sapiens, UniProt P41162-2 1-143)
# T6 sequence: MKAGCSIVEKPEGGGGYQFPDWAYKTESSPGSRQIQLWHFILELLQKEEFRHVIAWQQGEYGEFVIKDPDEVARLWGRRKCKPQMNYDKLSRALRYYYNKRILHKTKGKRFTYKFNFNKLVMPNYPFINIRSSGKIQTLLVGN
# Procedure, shortened: as §1
# [10] = biological target: ETV6 (Homo sapiens, UniProt P41212 1-452)
# Sequence of ETV6 (P41212 whole entry): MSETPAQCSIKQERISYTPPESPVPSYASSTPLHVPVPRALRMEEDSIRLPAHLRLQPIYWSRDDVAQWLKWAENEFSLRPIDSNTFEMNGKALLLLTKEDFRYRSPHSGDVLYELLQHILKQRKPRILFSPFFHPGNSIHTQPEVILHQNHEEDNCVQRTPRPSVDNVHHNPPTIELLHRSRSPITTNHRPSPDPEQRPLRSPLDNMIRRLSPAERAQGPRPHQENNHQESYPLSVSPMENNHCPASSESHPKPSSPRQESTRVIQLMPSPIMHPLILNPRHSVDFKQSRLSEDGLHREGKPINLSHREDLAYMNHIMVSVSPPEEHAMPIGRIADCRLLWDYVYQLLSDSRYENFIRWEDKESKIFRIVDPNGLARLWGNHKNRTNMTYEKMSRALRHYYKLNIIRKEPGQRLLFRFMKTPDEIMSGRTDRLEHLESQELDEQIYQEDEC
# Procedure, shortened: as §1
sequence,measurement,setting,value
GTGTCC,binding signal,[1],"1.1 fold enrichment (6-mer frequency, TF over GST control)"
same,binding signal,[2],"1.16 fold enrichment (6-mer frequency, TF over GST control)"
same,binding signal,[3],"1.2 fold enrichment (6-mer frequency, TF over GST control)"
same,binding signal,[4],"1.08 fold enrichment (6-mer frequency, TF over GST control)"
same,binding signal,[5],"1.02 fold enrichment (6-mer frequency, TF over GST control)"
same,binding signal,[6],"1.06 fold enrichment (6-mer frequency, TF over GST control)"
same,binding signal,[7],"1.16 fold enrichment (6-mer frequency, TF over GST control)"
same,binding signal,[8],"1.1 fold enrichment (6-mer frequency, TF over GST control)"
same,binding signal,[9],"1.2 fold enrichment (6-mer frequency, TF over GST control)"
same,binding signal,[10],"1.02 fold enrichment (6-mer frequency, TF over GST control)"
